From PubChem
This is a sample that favours compounds with a hit; in the whole collection about 3.3% have one here.
Efflux pump inh: blocks antifungal efflux pumps in multiplex yeast assay. AID 485275. inhibition, % at 10 µM. 330,000 compounds, 0.44% hits. S. cerevisiae Candida pump triplex, Nile Red efflux;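 active means plate passing quality check with inhibition over a set limit, or well fluorescence over plate mean plus 4 SD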;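 further: Nile Red retained in pooled yeast measured as flow cytometry median fluorescence; 0% = buffer negative control and 100% = Enniatin B positive control; higher means more Nile Red kept so more efflux inhibition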
PHOSPHO1 inh: inhibitors of human PHOSPHO1 phosphatase | inhibition, % at 13.3 µM | Q8TCT1 | 290,000 compounds, 1.1% hits | recombinant PHOSPHO1, absorbance phosphatase assay; in the data active means inhibition above about 60%
Cl transport mod: modulators of human KCC2 chloride dependent transport | Q9H2X9 | KCC2 cells, thallium flux FluoZin-2 fluorescence | B-score of Tl+ flux slope (higher = more flux/activation; lower = inhibition) at 10 µM | 190,000 compounds, 2.2% hits | AID 1456;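 active means thallium flux slope and its plate-corrected score both differing from the plate sample mean at a set confidence after two filtering rounds, in either direction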;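 further: slope of fluorescence scaled to starting intensity during 10 to 20 s after thallium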
Target sequence (Q9H2X9 whole entry, looked up): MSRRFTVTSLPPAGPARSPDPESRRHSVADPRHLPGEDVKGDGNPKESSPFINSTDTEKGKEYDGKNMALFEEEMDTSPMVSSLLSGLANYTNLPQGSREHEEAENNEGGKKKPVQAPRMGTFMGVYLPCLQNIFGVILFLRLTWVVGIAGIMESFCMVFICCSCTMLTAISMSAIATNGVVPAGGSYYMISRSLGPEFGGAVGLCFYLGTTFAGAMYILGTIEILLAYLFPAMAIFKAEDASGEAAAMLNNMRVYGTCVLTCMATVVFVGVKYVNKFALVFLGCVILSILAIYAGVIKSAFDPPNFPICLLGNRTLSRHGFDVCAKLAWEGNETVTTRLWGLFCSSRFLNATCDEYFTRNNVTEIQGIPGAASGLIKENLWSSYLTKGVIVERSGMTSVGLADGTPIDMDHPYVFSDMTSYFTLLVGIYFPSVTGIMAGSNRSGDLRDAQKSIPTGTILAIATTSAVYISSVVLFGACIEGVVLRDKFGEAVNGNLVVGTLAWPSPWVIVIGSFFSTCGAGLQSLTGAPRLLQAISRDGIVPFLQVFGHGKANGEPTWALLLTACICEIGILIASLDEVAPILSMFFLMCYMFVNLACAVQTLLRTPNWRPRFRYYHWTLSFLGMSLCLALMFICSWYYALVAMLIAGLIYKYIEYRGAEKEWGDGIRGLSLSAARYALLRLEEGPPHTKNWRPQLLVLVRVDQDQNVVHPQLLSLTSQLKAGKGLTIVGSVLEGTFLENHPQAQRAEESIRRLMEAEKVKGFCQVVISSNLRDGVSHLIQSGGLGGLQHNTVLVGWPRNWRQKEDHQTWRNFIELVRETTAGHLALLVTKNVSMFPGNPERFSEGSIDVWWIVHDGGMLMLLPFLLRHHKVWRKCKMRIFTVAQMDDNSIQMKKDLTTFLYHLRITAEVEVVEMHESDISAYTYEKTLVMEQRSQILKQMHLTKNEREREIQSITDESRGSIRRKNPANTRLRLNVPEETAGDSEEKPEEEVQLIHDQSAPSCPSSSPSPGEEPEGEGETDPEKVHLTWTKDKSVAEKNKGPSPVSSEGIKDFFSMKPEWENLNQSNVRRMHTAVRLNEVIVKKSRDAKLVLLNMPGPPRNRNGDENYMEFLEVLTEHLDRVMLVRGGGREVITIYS
Calb FLC: C. albicans growth modulation with fluconazole; 300,000 compounds, 0.57% hits; C. albicans CaCi-2 (fluconazole-resistant clinical isolate) + fluconazole, Alamar Blue growth, 48 h; AID 1979; growth inhibition, % (test concentration not listed);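 active means growth inhibition above about 58% in most replicates, limit read from the data, passing the limit was not always enough; inconclusive means exactly half the replicates above a set limit; inactive means most replicates below a set limit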;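 further: all wells also contain fluconazole at 8 µg/ml as a sub-toxic cotreatment; 0% = median of DMSO wells and 100% = median of geldanamycin control wells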
H9c2 protect: modulators protecting cardiomyocytes from myocardial damage | H9c2 cardiomyocytes, H2O2 injury protection, ATPLite, 2 h | protection from H2O2 cell death, % at 20 µM | 360,000 compounds, 0.63% hits | AID 588492;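 active means compounds giving at least 50% protection of heart cells from peroxide-induced death in the single-dose screen, raw or plate-pattern-corrected value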;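 further: 0% = DMSO wells with peroxide and 100% = DMSO wells without peroxide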
KCC2 sec1: confirmation of human KCC2 transport modulators. shares compounds with Cl transport mod. HEK293-KCC2, thallium flux, FluoZin2 fluorescence; active compounds read high. normalised thallium flux (F/F0 slope) at 10 µM. 3,700 compounds, 15% hits. AID 1713;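 active means thallium flux slope above the same plate's solvent-only control mean plus 3 SD; inconclusive means the two replicate wells disagree; inactive means no significant difference from solvent-only control wells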
KCC2 bumet counter: thallium flux despite bumetanide block in KCC2 cells, secondary assay 3; HEK293-KCC2 + bumetanide/ouabain, thallium flux FluoZin2; active compounds read high; shares compounds with Cl transport mod; 3,700 compounds, 49% hits; normalized thallium flux at 10 µM;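 active means thallium entry rate above the same plate's blocked-transporter control wells by more than 3 SD; inconclusive means the two repeat wells disagree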;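 further: raw slope of fluorescence over initial fluorescence between 10 and 20 s after thallium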
KCC2 sec2: KCC2 (human) modulation, second secondary assay; HEK293-KCC2, thallium flux FluoZin2 fluorescence; actives lie on both sides; F/F0 rise rate, 10–20 s post-thallium; 3,700 compounds, 23% hits; shares compounds with Cl transport mod; normalized thallium flux at 10 µM;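 active means thallium flux slope more than 3 SD above or below the plate's solvent-only control mean, mostly below; inconclusive means the two repeat wells disagreed; inactive means no significant shift from solvent-only controls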;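 further: raw slope with 0.1% DMSO as baseline and bumetanide as block control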
HEK293 Tl flux: parental HEK flux effect, counter-screen. thallium flux rate (normalised fluorescence) at 10 µM. AID 1716. shares compounds with Cl transport mod. HEK293 parental cells, thallium flux FluoZin2, ouabain; baseline-ratio fluorescence slope, 10–20 s after thallium. 3,700 compounds, 46% hits;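 active means thallium flux rate significantly above the same plate's solvent-only control wells, beyond their mean plus 3 SD; inconclusive means the two replicate wells gave conflicting results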
KCC2 ouabain: confirmation of human KCC2 modulators with ouabain. HEK293-KCC2, thallium flux FluoZin2 fluorescence; bidirectional: low = inhibitor, high = activator. 3,700 compounds, 48% hits. shares compounds with Cl transport mod. raw Tl+ flux slope (below DMSO = inhibition, above = activation) at 10 µM. AID 1717;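 active means thallium flux slope beyond 3 SD from same-plate DMSO control mean in most replicates, usually higher, sometimes lower; inconclusive means repeat tests gave conflicting results; inactive means no significant difference from controls in most replicates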;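 further: slope of initial-normalized fluorescence between seconds 10 and 20 after thallium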
HEK293 Tl flux2: parental HEK flux effect, counter-screen 2. shares compounds with Cl transport mod. HEK293 parental, thallium flux FluoZin-2 fluorescence slope. thallium flux slope at 10 µM. 3,700 compounds, 33% hits;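 active means thallium flux slope above the same plate's solvent-control mean plus 3 SD in both duplicate wells; inconclusive means duplicate wells that disagreed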;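 further: run without ouabain in cells lacking the KCC2 cotransporter; slope of fluorescence scaled to its starting value between 10 and 20 s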
Numbers without * were called inactive; ? = inconclusive; nt = not tested or not shown.

SMILES	Efflux pump inh	PHOSPHO1 inh	Cl transport mod	Calb FLC	H9c2 protect	KCC2 sec1	KCC2 bumet counter	KCC2 sec2	HEK293 Tl flux	KCC2 ouabain	HEK293 Tl flux2
CCC(CC)C(=O)Nc1cc(=O)n(C)c(=O)n1C	-0.1	-11.5	4.09*	-12.3	-0.3	0.00618	0.00485	0.028	0.00779	0.0188	0.011
COc1cccc(C2C3=C(CC(C)(C)CC3=O)Nc3cc4c(cc32)OCO4)c1 (centres undefined)	-0.2	0.3	-0.969	20.4	15.8	nt	nt	nt	nt	nt	nt
COCC1CCN(C(=O)c2ccc3oc(C(C)C)nc3c2)C1 (centres undefined)	nt	nt	nt	nt	0.9	nt	nt	nt	nt	nt	nt
CCCCC(=O)NNC(=S)NC(=O)c1ccc(C)cc1	0.0	27.9	39.2*	101.4*	14.3	0.0254*	0.0643*	0.0527*	0.0524*	0.0519*	0.0559*
S=C(NCc1ccco1)Nc1ccc(Br)cc1Cl	-0.1	-13.1	4.01*	-7.1	-9.0	0.0174	0.0105*	0.0306	0.00926*	0.0178	?
COc1ccc(CCNC(=O)CN(c2ccc(OC)c(OC)c2)S(=O)(=O)c2ccccc2)cc1OC	-0.3	12.6	nt	2.5	7.4	nt	nt	nt	nt	nt	nt
CC(c1nc2ccccc2c(=O)[nH]1)N1CCCN(S(=O)(=O)c2ccc(F)cc2)CC1 (centres undefined)	-0.1	nt	nt	nt	4.6	nt	nt	nt	nt	nt	nt
CCN(C[C@H]1N[C@@](C)(C(=O)OC)[C@H]2C(=O)N(Cc3ccccc3)C(=O)[C@@H]12)C(=O)COC	-0.2	nt	nt	nt	2.6	nt	nt	nt	nt	nt	nt
COc1ccc(-c2cc(CCCC(=O)NCCc3cc(OC)ccc3OC)no2)cc1	0.1	8.7	-4.68*	-21.2	1.1	0.00714	0.00417	0.0314	0.00711	0.0173	0.0112
O=C(CC[C@H]1O[C@@H](n2cnc3c(NC(=O)c4ccccc4)ncnc32)[C@H](O)[C@@H]1O)NCc1cccc2ccccc12	nt	nt	nt	nt	4.9	nt	nt	nt	nt	nt	nt
CC1CCCN(S(=O)(=O)c2ccc(C(=O)Nc3nnc(-c4ccccn4)o3)cc2)C1 (centres undefined)	-0.1	8.6	-0.126	-6.4	17.9	nt	nt	nt	nt	nt	nt
CC(C)(CNC(=O)C1CCN(S(=O)(=O)c2cc([N+](=O)[O-])ccc2Cl)CC1)N1CCOCC1	nt	nt	nt	nt	19.4	nt	nt	nt	nt	nt	nt
CCc1ccccc1N(C)S(=O)(=O)c1cc(-c2cc(C)no2)ccc1OC	0.0	32.4	nt	52.8	-2.4	nt	nt	nt	nt	nt	nt
COc1ccc(OC)c2c1cc(C(=O)N[C@H](C(=O)N1CCC[C@H]1C(=O)O)C(C)C)n2C	0.0	44.7	nt	0.3	-1.1	nt	nt	nt	nt	nt	nt
CN(C1CCCCC1)C(CNS(=O)(=O)c1ccc(Cl)cc1)c1ccccc1 (centres undefined)	-0.2	-1.2	nt	-8.6	-6.0	nt	nt	nt	nt	nt	nt
CCOc1ccc(NS(=O)(=O)c2ccc(C(=O)NCCCN3CCCC3=O)cc2)cc1	-1.8	27.6	nt	12.8	28.3	nt	nt	nt	nt	nt	nt
O=C(c1ccc2ccccc2c1)N1CCN(c2ccc(O)cc2)CC1	-0.3	13.5	-3.7*	?	14.5	0.0104	0.00623	0.0328	0.00817	0.019	0.0122
O=C(NC(=S)Nc1ccccc1C(F)(F)F)c1ccccc1F	0.0	22.6	99.3*	-26.6	-2.6	0.00737	0.087*	0.0518*	0.0547*	0.0675*	0.0517*
CCC1CCCCN1C(=O)CSc1nnc(-c2c[nH]c3ccccc23)o1 (centres undefined)	0.1	-13.5	-3.33*	5.0	2.3	0.008	0.00668	0.0299	0.00736	0.0222*	?
Cc1cc(-c2nnc(SCC(=O)Nc3ccc(C)c(C)c3)n2N)n[nH]1	-0.2	49.0	nt	-3.8	8.0	nt	nt	nt	nt	nt	nt
CCC(=O)c1ccc(OCC(=O)OCC(=O)N2CCc3ccccc32)cc1	-0.1	nt	nt	-2.5	3.4	nt	nt	nt	nt	nt	nt
COc1ccc(CCNC(=O)CCn2c(=O)c3cccn3c3ccc(F)cc32)c(OC)c1OC	0.0	43.5	nt	-5.0	11.5	nt	nt	nt	nt	nt	nt
Cc1cc(C(=O)NNC(=O)c2cccc(Cl)c2)no1	0.0	35.7	7.36*	3.4	-2.5	0.00677	0.0143*	0.032	0.0139*	?	0.0176*
CCOC(=O)CNS(=O)(=O)c1cc(-c2nnc(Nc3ccc4c(c3)OCO4)c3ccccc23)ccc1C	0.2	-19.1	-3.24	-6.8	25.9	nt	nt	nt	nt	nt	nt
O=C(NCC1OCCc2ccccc21)c1cc(COc2c(F)cccc2F)on1 (centres undefined)	-0.1	41.2	-5.95*	-0.6	2.7	0.00553	0.00438	?	?	0.0128*	0.0108
SMILES	Efflux pump inh	PHOSPHO1 inh	Cl transport mod	Calb FLC	H9c2 protect	KCC2 sec1	KCC2 bumet counter	KCC2 sec2	HEK293 Tl flux	KCC2 ouabain	HEK293 Tl flux2
CN1CCN(C(=O)CCc2nc3ccccc3c(=O)[nH]2)CC1	0.1	0.2	-0.313	-3.1	34.5	nt	nt	nt	nt	nt	nt
COC(=O)c1cc(OC)c(OC)cc1NC(=O)Nc1ccc(OC)cc1	-0.2	12.8	nt	7.2	5.7	nt	nt	nt	nt	nt	nt
CC(=O)NC(CC(=O)OCC(=O)NCCc1ccccc1)c1ccccc1 (centres undefined)	0.0	nt	nt	-4.7	0.3	nt	nt	nt	nt	nt	nt
O=C(COc1ccccc1/C=C1\SC(=O)NC1=O)Nc1ccc(F)cc1	0.2	-3.1	-3.14*	?	-21.2	0.00755	0.00679	0.0321	0.00356	0.0134*	0.0106
CC/C(Cc1ccccc1)=N\NC(=O)c1cc([N+](=O)[O-])cc([N+](=O)[O-])c1	-0.1	20.8	33.3*	-21.5	5.6	0.0183*	0.0672*	?	0.033*	0.0454*	0.0176*
CCC1CCC(C(=O)NC(CCSC)C(=O)NCCc2ccc(S(N)(=O)=O)cc2)CC1 (centres undefined)	0.1	30.8	nt	-7.3	-4.3	nt	nt	nt	nt	nt	nt
CCN(CC)S(=O)(=O)c1ccc(NC(=O)CSc2ncnc3ccccc23)cc1	-0.5	-2.4	-5.16*	-0.8	-5.4	0.00919	0.00714	?	0.0066	0.0132*	0.0106
S=c1[nH]cc(Cc2ccccc2)s1	0.1	-10.6	40*	23.8	7.7	0.0263*	0.117*	0.0316	0.0345*	0.0684*	0.0207*
